{"source": "ChEMBL document CHEMBL4513148", "about": "“CO-ADD screening of Stellenbosch University (South Africa) compounds”", "note": "About 30 (0.1%) of roughly 23,000 compounds showed an effect of 50% or more. The list comes from a sample in which strong results are over-represented; it also holds similar structures and randomly drawn compounds. Entries with a potency or affinity are not part of this list.", "data": [{"system": "Pseudomonas aeruginosa", "details": "Concentration 32 ug.mL-1; ASSAY_TEST Inhibition of Bacterial Growth; detection method Absorption (OD600); MEDIA CAMHB; plate type 384well; NBS; CORNING #3640; time 18 hr", "units": {"Inhibition": "%"}, "values": [{"smiles": "CC(C)(CO)[C@@H](O)C(=O)N/C=C/C(=O)NCCc1ccccc1", "Inhibition": 39.92}, {"smiles": "CC(C)(C)C(O)C(=O)NCCC(=O)NCCc1ccccc1", "note": "(stereo unspecified)", "Inhibition": 40.95}, {"smiles": "CC(CC(=O)NCCc1ccccc1)NC(=O)[C@H](O)C(C)(C)CO", "note": "(stereo partly specified)", "Inhibition": 72.5}, {"smiles": "CC(C)(CN)C(O)C(=O)NCCC(=O)NCCc1ccccc1", "note": "(stereo unspecified)", "Inhibition": 51.6}, {"smiles": "CC(C)(CO)[C@@H](O)C(=O)NCCC(=S)NCCc1ccccc1", "Inhibition": 38.53}, {"smiles": "CC(C)(COP(=O)(O)O)[C@@H](O)C(=O)NCCC(=O)NCCc1ccccc1", "Inhibition": 35.19}]}]}
